From PubChem BioAssay (EPA / NIEHS)
Calls of active or inactive are those of the source. The calls were made as follows: active = hit-call score of the fitted dose curve at least 0.9, where 1 is the maximum; inactive = score below 0.9.

Legend:
Details in all cases: mRNA level, 48 h; actives raise or lower the signal
CYP2C9 (gene 1559) = experiment: LTEA_HepaRG_CYP2C9: Life Technologies and Expression Analysis (LTEA) Assay for CYP2C9 using HepaRG (AID 2283484)
In short: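 Differentiated human HepaRG cells in serum-free induction medium were exposed 48 h to chemicals in 8-point half-log series from 100 uM (0.5% DMSO), in duplicate. CYP2C9 mRNA was measured by qRT-PCR, normalized to ACTB/GAPDH/POLR2A, with bidirectional fitting versus DMSO.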

CYP2E1 (gene 1571) = experiment: LTEA_HepaRG_CYP2E1: Life Technologies and Expression Analysis (LTEA) Assay for CYP2E1 using HepaRG (AID 2283485)
In short: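 Human liver line HepaRG, plated 48 h, then serum-free induction medium + chemical x 48 h; 8-pt CRC from 100 uM, half-log, 0.5% DMSO, n=2. Readout: CYP2E1 mRNA qRT-PCR vs ACTB/GAPDH/POLR2A; bidirectional fit vs DMSO.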

CYP4A11 (gene 1579) = experiment: LTEA_HepaRG_CYP4A11: Life Technologies and Expression Analysis (LTEA) Assay for CYP4A11 using HepaRG (AID 2283486)
In short: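 Human hepatic HepaRG cultures receive duplicate 48 h exposures across a concentration-response series topping at 100 uM. Expression changes in CYP4A11 are measured by qRT-PCR relative to DMSO controls.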

[1] = read-out: DNA damage-inducible transcript 3 (DDIT3), DDIT3 (gene 1649); experiment: LTEA_HepaRG_DDIT3: Life Technologies and Expression Analysis (LTEA) Assay for DNA damage-inducible transcript 3 (DDIT3) using HepaRG (AID 2283488)
In short: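 HepaRG plated 48 h, switched to serum-free induction medium, dosed 48 h (100 uM top, half-log, 8 pts, 0.5% DMSO, n=2); RNA isolated; DDIT3 by qRT-PCR; bidirectional curve fit vs DMSO.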

[2] = read-out: Pro-epidermal growth factor (Homo sapiens) (UniProt P01133); experiment: LTEA_HepaRG_EGF: Life Technologies and Expression Analysis (LTEA) Assay for Epidermal growth factor (EGF) using HepaRG (AID 2283489)
In short: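 Concentration-response mRNA assay: HepaRG cells dosed 48 h (max 100 uM, 0.5% DMSO), EGF measured by qRT-PCR and normalized to ACTB/GAPDH/POLR2A.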

[3] = read-out: Ezrin (EZR), EZR (gene 7430); experiment: LTEA_HepaRG_EZR: Life Technologies and Expression Analysis (LTEA) Assay for Ezrin (EZR) using HepaRG (AID 2283491)
In short: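 Read-out is EZR transcript level by qRT-PCR, normalized to three housekeeping genes and fitted bidirectionally against the DMSO control. Human HepaRG cells received test chemicals for 48 h at eight half-log concentrations up to 100 uM in 0.5% DMSO.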

[4] = read-out: Cytochrome P450 3A7 (Homo sapiens) (UniProt P24462); experiment: LTEA_HepaRG_CYP3A7: Life Technologies and Expression Analysis (LTEA) Assay for CYP3A7 using HepaRG (AID 2283492)
In short: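 qRT-PCR of CYP3A7 in HepaRG lysates after 48 h treatment; concentration-response (8 points, max 100 uM) analysed bidirectionally relative to 0.5% DMSO controls.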

CYP3A5 (gene 1577) = experiment: LTEA_HepaRG_CYP3A5: Life Technologies and Expression Analysis (LTEA) Assay for CYP3A5 using HepaRG (AID 2283493)
In short: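 HepaRG plated 48 h, switched to serum-free induction medium, chemicals added 48 h (max 100 uM, half-log, 0.5% DMSO). RNA isolated; CYP3A5 by TaqMan qRT-PCR. Gain/loss vs DMSO.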

[5] = read-out: Fatty Acid-Binding Protein 1 (FABP1), FABP1 (gene 2168); experiment: LTEA_HepaRG_FABP1: Life Technologies and Expression Analysis (LTEA) Assay for Fatty Acid-Binding Protein 1 (FABP1) using HepaRG (AID 2283494)
In short: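 Differentiated human HepaRG cells exposed 48 h in serum-free induction medium to eight half-log concentrations up to 100 uM (0.5% DMSO), duplicate. FABP1 mRNA by qRT-PCR, normalised to ACTB, GAPDH, POLR2A; bidirectional fitting against DMSO.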

[6] = read-out: Cytochrome P450 4A22 (Homo sapiens) (UniProt Q5TCH4); experiment: LTEA_HepaRG_CYP4A22: Life Technologies and Expression Analysis (LTEA) Assay for Cytochrome P450 4A22 (CYP4A22) using HepaRG (AID 2283495)
In short: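 Concentration-response (8 points, max 100 uM, 0.5% DMSO) in human HepaRG liver cells after 48 h exposure. CYP4A22 mRNA by TaqMan qRT-PCR with housekeeping-gene normalization.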

[7] = read-out: Glutathione S-Transferase (GSTA2), GSTA2 (gene 2939); experiment: LTEA_HepaRG_GSTA2: Life Technologies and Expression Analysis (LTEA) Assay for Glutathione S-Transferase (GSTA2) using HepaRG (AID 2283497)
In short: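 Differentiated human HepaRG cells were exposed in duplicate for 48 h in serum-free induction medium, 8 points from 100 uM top in half-log steps, 0.5% DMSO. GSTA2 mRNA was measured by TaqMan qRT-PCR, normalized to ACTB, GAPDH and POLR2A; bidirectional fit versus DMSO.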

[8] = read-out: Glutamate-cysteine ligase catalytic (GCLC), GCLC (gene 2729); experiment: LTEA_HepaRG_GCLC: Life Technologies and Expression Analysis (LTEA) Assay for Glutamate-cysteine ligase catalytic (GCLC) using HepaRG (AID 2283498)
In short: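 Differentiated HepaRG cells exposed 48 h in serum-free induction medium, eight-point half-log series topping at 100 uM in 0.5% DMSO, duplicates. GCLC mRNA by qRT-PCR normalized to ACTB, GAPDH and POLR2A, fitted bidirectionally versus DMSO.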

[9] = read-out: growth arrest and DNA damage 45 (GADD45G), GADD45G (gene 10912); experiment: LTEA_HepaRG_GADD45G: Life Technologies and Expression Analysis (LTEA) Assay for growth arrest and DNA damage 45 (GADD45G) using HepaRG (AID 2283499)
In short: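 Concentration-response in HepaRG: 48 h dosing, 0.5% DMSO, highest level 100 uM. GADD45G expression by qRT-PCR, normalised to endogenous controls; bidirectional fit to DMSO.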

[10] = read-out: Glutamate-cysteine ligase regulatory (GCLM), GCLM (gene 2730); experiment: LTEA_HepaRG_GCLM: Life Technologies and Expression Analysis (LTEA) Assay for Glutamate-cysteine ligase regulatory (GCLM) using HepaRG (AID 2283500)
In short: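 Cells were plated, cultured 48 h, switched to serum-free induction medium, then dosed in duplicate for 48 h at eight half-log concentrations up to 100 uM. RNA was then profiled by qRT-PCR; gain or loss versus DMSO was fitted.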

[11] = read-out: Glutathione S-transferase M3 (GSTM3), GSTM3 (gene 2947); experiment: LTEA_HepaRG_GSTM3: Life Technologies and Expression Analysis (LTEA) Assay for Glutathione S-transferase M3 (GSTM3) using HepaRG (AID 2283501)
In short: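 Expression of GSTM3 is determined by qRT-PCR in human liver HepaRG cells treated 48 h with an 8-point half-log range from 100 uM in 0.5% DMSO.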

[12] = read-out: Heat shock 70 kDa protein 1 (HSPA1A), gene 3303; experiment: LTEA_HepaRG_HSPA1A: Life Technologies and Expression Analysis (LTEA) Assay for Heat shock 70 kDa protein 1 (HSPA1A) using HepaRG (AID 2283502)
In short: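 Readout is HSPA1A transcript level by microfluidic qRT-PCR, normalized to three housekeeping genes and analysed for gain or loss of signal relative to 0.5% DMSO. Human HepaRG cultures received test chemicals for 48 h at up to 100 uM.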

[13] = read-out: Hypoxia-inducible factor 1-alpha (Homo sapiens) (UniProt Q16665); experiment: LTEA_HepaRG_HIF1A: Life Technologies and Expression Analysis (LTEA) Assay for Hypoxia-inducible factor 1 (HIF1A) Trancription factor using HepaRG (AID 2283503)
In short: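 Differentiated HepaRG cells in serum-free induction medium exposed 48 h, in duplicate, to 8-point half-log series from 100 uM in 0.5% DMSO. HIF1A mRNA measured by TaqMan qRT-PCR, normalized to ACTB/GAPDH/POLR2A, fitted bidirectionally versus DMSO.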

[14] = read-out: Cytochrome P450 7A1 (Homo sapiens) (UniProt P22680); experiment: LTEA_HepaRG_CYP7A1: Life Technologies and Expression Analysis (LTEA) Assay for Cytochrome P450 7A1 (CYP7A1) using HepaRG (AID 2283496)
In short: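 HepaRG cells plated 48 h, then switched to serum-free induction medium and exposed in duplicate for 48 h to 8-point half-log series from 100 uM in 0.5% DMSO. CYP7A1 mRNA by qRT-PCR (TaqMan), normalized to ACTB/GAPDH/POLR2A; bidirectional fit versus DMSO.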

[15] = read-out: Early growth response protein 1 (EGR1) transcription factor, EGR1 (gene 1958); experiment: LTEA_HepaRG_EGR1: Life Technologies and Expression Analysis (LTEA) Assay for Early growth response protein 1 (EGR1) transcription factor using HepaRG (AID 2283490)
In short: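 Differentiated HepaRG cells in serum-free induction medium exposed 48 hours, duplicate, to 8 half-log concentrations up to 100 uM in 0.5% DMSO. EGR1 mRNA measured by TaqMan qRT-PCR, normalized to ACTB, GAPDH, POLR2A; bidirectional fit versus DMSO.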

Measured: AC50

Sequence of Cytochrome P450 3A7 (Homo sapiens) (P24462 whole entry, looked up): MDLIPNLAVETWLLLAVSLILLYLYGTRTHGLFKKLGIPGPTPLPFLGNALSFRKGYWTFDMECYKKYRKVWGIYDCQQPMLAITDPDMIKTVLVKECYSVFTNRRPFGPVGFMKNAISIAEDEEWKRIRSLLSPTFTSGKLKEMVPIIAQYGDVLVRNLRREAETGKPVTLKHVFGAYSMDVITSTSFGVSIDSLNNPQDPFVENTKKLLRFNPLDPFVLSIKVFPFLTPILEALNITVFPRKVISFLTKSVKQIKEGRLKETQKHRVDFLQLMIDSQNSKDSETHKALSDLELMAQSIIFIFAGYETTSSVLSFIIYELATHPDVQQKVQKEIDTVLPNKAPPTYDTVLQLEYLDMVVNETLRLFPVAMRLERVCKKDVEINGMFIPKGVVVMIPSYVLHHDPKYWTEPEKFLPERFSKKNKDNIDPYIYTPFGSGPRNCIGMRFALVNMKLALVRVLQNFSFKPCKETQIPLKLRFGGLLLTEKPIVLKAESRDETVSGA
Sequence of Hypoxia-inducible factor 1-alpha (Homo sapiens) (Q16665 whole entry, looked up): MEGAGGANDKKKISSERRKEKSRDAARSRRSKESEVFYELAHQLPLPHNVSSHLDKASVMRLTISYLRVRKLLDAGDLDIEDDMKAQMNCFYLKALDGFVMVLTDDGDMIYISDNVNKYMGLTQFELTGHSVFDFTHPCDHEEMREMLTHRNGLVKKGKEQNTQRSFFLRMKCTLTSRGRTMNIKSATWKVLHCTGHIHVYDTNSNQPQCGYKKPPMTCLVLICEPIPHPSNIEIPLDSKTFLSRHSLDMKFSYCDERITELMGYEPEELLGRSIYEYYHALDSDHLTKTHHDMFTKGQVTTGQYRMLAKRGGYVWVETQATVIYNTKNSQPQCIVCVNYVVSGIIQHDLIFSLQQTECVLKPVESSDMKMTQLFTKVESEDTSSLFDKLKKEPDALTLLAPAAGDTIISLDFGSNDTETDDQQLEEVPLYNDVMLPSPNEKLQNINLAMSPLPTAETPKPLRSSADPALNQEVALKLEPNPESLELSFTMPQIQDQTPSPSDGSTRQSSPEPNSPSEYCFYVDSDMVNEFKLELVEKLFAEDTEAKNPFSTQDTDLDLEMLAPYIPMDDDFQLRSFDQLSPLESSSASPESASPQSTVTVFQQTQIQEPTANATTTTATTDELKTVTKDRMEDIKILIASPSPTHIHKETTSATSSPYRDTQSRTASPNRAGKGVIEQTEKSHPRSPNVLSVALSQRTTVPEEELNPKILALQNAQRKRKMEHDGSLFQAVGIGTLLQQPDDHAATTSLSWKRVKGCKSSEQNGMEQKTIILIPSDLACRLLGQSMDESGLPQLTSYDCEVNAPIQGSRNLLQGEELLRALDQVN

CC[C@@H]1C[C@H](N(Cc2cc(C(F)(F)F)cc(C(F)(F)F)c2)C(C)=O)c2cc(C(F)(F)F)ccc2N1C(=O)OC(C)C
active: CYP2E1 (gene 1571) 3.17 µM | CYP4A11 (gene 1579) 15.6 µM | [4] 0.435 µM | [5] 4.3 µM | [6] 9.62 µM
not listed: [14] | [15]
inactive: all other assays above

c1ccc2ccccc2c1
not listed: [15]
inactive: all other assays above

NCc1cccc(C2CCN(C(=O)c3ccc(C#Cc4ccccc4F)o3)CC2)c1
active: CYP2C9 (gene 1559) 91.7 µM | CYP2E1 (gene 1571) 79.3 µM | CYP4A11 (gene 1579) 82.4 µM | [1] 75.4 µM | [4] 77.7 µM | CYP3A5 (gene 1577) 81.1 µM | [6] 81 µM | [7] 78.9 µM
not listed: [14]
inactive: all other assays above

CC(=O)N1CCN(c2ccc(OC[C@H]3CO[C@](Cn4ccnc4)(c4ccc(Cl)cc4Cl)O3)cc2)CC1
inactive: [3] | [9]
active: CYP2C9 (gene 1559) 12.7 µM | CYP2E1 (gene 1571) 12.9 µM | CYP4A11 (gene 1579) 12.4 µM | [1] 12.9 µM | [15] 38.4 µM | CYP3A5 (gene 1577) 50 µM | [5] 12.7 µM | [14] 12.9 µM | [7] 11.3 µM | [8] 65.5 µM | [10] 88.7 µM | [11] 22.7 µM | [12] 79.5 µM

O=C1O[C@H]([C@@H](O)CO)C(O)=C1O
not listed: [15]
inactive: all other assays above

O=C(Nc1ccc(Cl)cc1)Nc1ccc(Cl)c(Cl)c1
active: CYP2C9 (gene 1559) 16.9 µM | CYP2E1 (gene 1571) 15.8 µM | CYP4A11 (gene 1579) 28.7 µM | [1] 26.6 µM | [2] 50 µM | [15] 12.6 µM | [5] 16.7 µM | [6] 24.2 µM | [14] 26 µM | [7] 27.2 µM | [9] 22.8 µM | [12] 29.1 µM | [13] 72.1 µM
inactive: [3] | CYP3A5 (gene 1577) | [10] | [11]
